{"source": "PubChem BioAssay (Tox21)", "note": "Results filed as inconclusive are left out. Calls of active or inactive are those of the source. Calls follow the shape of the dose curve; as a rule, active = well fitted cell-killing curve with a large enough effect in the repeat runs; inconclusive = weak or mixed curves; inactive = no such curve, though single readings can be large or run the other way. % is scaled to controls: 0 for no effect and ±100 for the full control effect."}
{"experiment": "qHTS assay to identify small molecule antagonists of the androgen receptor (AR) signaling pathway - cell viability counter screen (AID 743033; also: nearly all actives have a fitted effect of over 45% in size)", "conditions": "AR-bla HEK293 viability, CellTiter-Glo luminescence, 16 h; series mostly up to 58.5 µM; activity change, negative = cytotoxicity: at the top concentration", "source_text": "National Center for Advancing Translational Sciences [NCATS]\nNIH Chemical Genomics Center [NCGC]\nU.S. Environmental Protection Agency [EPA]\nNational Institutes of Environmental Health Sciences [NIEHS]\nNational Toxicology Program [NTP]\nU.S. Food and Drug Administration [FDA]\nAndrogen receptor (AR), a nuclear hormone receptor, plays a critical role in AR-dependent prostate cancer and other androgen related diseases. Endocrine disrupting chemicals (EDCs) and their interactions with steroid hormone receptors like AR may cause disruption of normal endocrine function as well as interfere with metabolic homeostasis, reproduction, developmental and behavioral functions. To identify the compounds that inhibit AR signaling, GeneBLAzer AR-UAS-bla-GripTite cell line (Invitrogen, Carlsbad, CA, USA) containing a beta-lactamase reporter gene under control of an Upstream Activator Sequence (UAS) stably integrated into HEK293 cells was used to screen the Tox21 10K compound library. The cytotoxicity of the Tox21 compound library against the AR-bla cell line was tested in parallel by measuring the cell viability using CellTiter-Glo assay in the same wells.\nTox21 Assay Protocol Summary:\nAR-bla cells were dispensed at 2,000 cells/5 uL of assay medium per well into black wall/clear-bottom 1536-well plates using a Multidrop Combi (ThermoFisher Scientific, Waltham, MA) dispenser. After the assay plates were incubated at a 37C and 5% CO2 for 4 hr, 23 nL of compounds dissolved in DMSO, positive controls or DMSO only was transferred to the assay plate by a Pintool station (Kalypsys, San Diego, CA), followed by addition of 1 uL of agonist (R1881) in culture medium using a Bioraptr Flying Reagent Dispenser (FRD) workstation (Beckman Coulter, Indianapolis, IN, USA). The plates were incubated at a 37C and 5% CO2 for 16 h. After 1 uL of LiveBLAzerTM B/G FRET substrate was added using a Bioraptr FRD, the plates were incubated at room temperature for 2 h and fluorescence intensity was measured by an Envision plate reader (PerkinElmer, Shelton, CT). For cell viability readout that measures cytotoxicity, 4 ul/well of CellTiter-Glo reagent was added into the assay plates using a Bioraptr FRD. After 30 min incubation at room temperature, the luminescence intensity in the plates was measured using a ViewLux (PerkinElmer) plate reader."}
{"smiles": "CCC(=O)OCC(=O)[C@@]1(OC(=O)CC)[C@@H](C)C[C@H]2[C@@H]3CCC4=CC(=O)C=C[C@]4(C)[C@@]3(Cl)[C@@H](O)C[C@@]21C", "activity change, negative = cytotoxicity": "-26.1% (inactive)"}
{"smiles": "CC(O)CN(C)C", "note": "(stereo not given)", "activity change, negative = cytotoxicity": "-1.24% (inactive)"}
{"smiles": "O=C(NCCNCC(O)COc1ccc(O)cc1)N1CCOCC1", "note": "(stereo not given)", "activity change, negative = cytotoxicity": "-6.25% (inactive)"}
{"smiles": "CCCCCC(O)/C=C/C=O", "note": "(stereo not given)", "activity change, negative = cytotoxicity": "0.398% (inactive)"}
{"smiles": "C#CCOc1ccc2c(C)cc(=O)oc2c1", "activity change, negative = cytotoxicity": "-13.4% (inactive)"}
{"smiles": "COC(=O)[C@H]1[C@H]2C[C@@H]3c4[nH]c5cc(OC)ccc5c4CCN3C[C@H]2C[C@H](OC)[C@@H]1OC", "activity change, negative = cytotoxicity": "1.07% (inactive)"}
{"smiles": "CCCCC/C=C\\C/C=C\\C/C=C\\CCCCC(=O)O", "activity change, negative = cytotoxicity": "-1.21% (inactive)"}
{"smiles": "CC[C@]1(O)CC2CN(CCc3c([nH]c4ccccc34)[C@@](C(=O)OC)(c3cc4c(cc3OC)N(C)[C@H]3[C@@](O)(C(N)=O)[C@H](O)[C@]5(CC)C=CCN6CC[C@]43[C@@H]65)C2)C1", "note": "(stereo not given in full)", "activity change, negative = cytotoxicity": "-21.8% (inactive)"}
{"smiles": "C[N+](C)(CCCCCC[N+](C)(C)C1c2ccccc2-c2ccccc21)C1c2ccccc2-c2ccccc21", "activity change, negative = cytotoxicity": "11.5% (inactive)"}
{"smiles": "O=C1O[C@H]2[C@H](O)[C@@H]1OC(O)[C@H]2O", "note": "(stereo not given in full)", "activity change, negative = cytotoxicity": "-0.112% (inactive)"}
{"smiles": "CCCCCCCCCCCCOCCCN", "activity change, negative = cytotoxicity": "0.0179% (inactive)"}
{"smiles": "C[C@@H](O)[C@H]1C(=O)N2C(C(=O)[O-])=C(SC3Cn4cnc[n+]4C3)[C@H](C)[C@H]12", "note": "(stereo not given in full)", "activity change, negative = cytotoxicity": "0.889% (inactive)"}
{"smiles": "Cc1ncc(C[n+]2csc(CCOP(=O)(O)OP(=O)(O)O)c2C)c(N)n1", "activity change, negative = cytotoxicity": "3.2% (inactive)"}
{"smiles": "NC(=O)Oc1ccc(Cc2ccccc2)cc1", "activity change, negative = cytotoxicity": "-11.6% (inactive)"}
{"smiles": "O=C(O)c1nc(=O)[nH]c(=O)[nH]1", "activity change, negative = cytotoxicity": "7.92% (inactive)"}
{"smiles": "CS(=O)(=O)OCCCNCCCOS(C)(=O)=O", "activity change, negative = cytotoxicity": "7.06% (inactive)"}
{"smiles": "CC(C)C[C@H](NC(=O)[C@@H](Cc1c[nH]c2ccccc12)NC(=O)[C@H](Cc1ccc(O)cc1)NC(=O)[C@H](CO)NC(=O)[C@H](Cc1c[nH]c2ccccc12)NC(=O)[C@H](Cc1cnc[nH]1)NC(=O)[C@@H]1CCC(=O)N1)C(=O)N[C@@H](CCCN=C(N)N)C(=O)N1CCC[C@@H]1C(=O)NCC(N)=O", "activity change, negative = cytotoxicity": "-3.59% (inactive)"}
{"smiles": "COc1ccc2cc([C@H](C)CO)ccc2c1", "activity change, negative = cytotoxicity": "5.32% (inactive)"}
{"smiles": "NS(=O)(=O)c1cc2c(cc1Cl)NC(Cc1ccccc1)NS2(=O)=O", "note": "(stereo not given)", "activity change, negative = cytotoxicity": "16.8% (inactive)"}
{"smiles": "COc1ccc(/C=C/C(=O)OCCC(C)C)cc1", "activity change, negative = cytotoxicity": "14.8% (inactive)"}
{"smiles": "S=C=Nc1ccc(N=C=S)cc1", "activity change, negative = cytotoxicity": "-3.14% (inactive)"}
{"smiles": "C=CCSSSCC=C", "activity change, negative = cytotoxicity": "2.87% (inactive)"}
{"smiles": "[O]=[Bi][O]C(=O)[O][Bi]=[O]", "activity change, negative = cytotoxicity": "-26% (inactive)"}
{"smiles": "O=C(O)CCC/C=C\\C[C@@H]1[C@@H](/C=C/[C@@H](O)COc2cccc(C(F)(F)F)c2)[C@H](O)C[C@@H]1O", "activity change, negative = cytotoxicity": "0.591% (inactive)"}
{"smiles": "Nc1ccn(C[C@@H](CO)OCP(=O)(O)O)c(=O)n1", "activity change, negative = cytotoxicity": "1.44% (inactive)"}
{"smiles": "C[C@@](Cc1ccc(O)c(O)c1)(NN)C(=O)O", "activity change, negative = cytotoxicity": "5.12% (inactive)"}
{"smiles": "CC[N+](C)(C)Cc1ccccc1Br", "activity change, negative = cytotoxicity": "-34.2% [at 27 µM] (inactive)"}
{"smiles": "CC1(C)S[C@@H]2[C@H](NC(=O)C3(N)CCCCC3)C(=O)N2[C@H]1C(=O)O", "activity change, negative = cytotoxicity": "1.01% (inactive)"}
{"smiles": "CCN(CC)CCOC(=O)c1ccc(N)cc1Cl", "activity change, negative = cytotoxicity": "0.747% (inactive)"}
{"smiles": "O=P(O)(O)C(O)(Cc1cnc2ccccn12)P(=O)(O)O", "activity change, negative = cytotoxicity": "-1.48% (inactive)"}
{"smiles": "Cc1c(O)cc2c(c1C)O[C@](C)(CCC[C@H](C)CCC[C@H](C)CCCC(C)C)CC2", "activity change, negative = cytotoxicity": "-12.9% (inactive)"}
{"smiles": "NNc1nnc(Cc2ccncc2)c2ccccc12", "activity change, negative = cytotoxicity": "-14.3% (inactive)"}
{"smiles": "C[C@H]1[C@@H](OC(=O)CCC(=O)O)O[C@@H]2OC3(C)CC[C@H]4[C@H](C)CC[C@@H]1[C@@]24OO3", "activity change, negative = cytotoxicity": "11.4% (inactive)"}
{"smiles": "C[Se]CCC(N)C(=O)O", "note": "(stereo not given)", "activity change, negative = cytotoxicity": "-3.46% (inactive)"}
{"smiles": "O=C(COc1ccc(Cl)cc1)OCCNC12CC3CC(CC(C3)C1)C2", "activity change, negative = cytotoxicity": "-5.36% (inactive)"}
{"smiles": "N[C@H](CC(=O)O)C(=O)O", "activity change, negative = cytotoxicity": "19.1% (inactive)"}
{"smiles": "O=C(NOC[C@H](O)CO)c1ccc(F)c(F)c1Nc1ccc(I)cc1F", "activity change, negative = cytotoxicity": "-0.342% (inactive)"}
{"smiles": "COc1cc(NCCCC(C)N)c2ncccc2c1", "note": "(stereo not given)", "activity change, negative = cytotoxicity": "-16.8% (inactive)"}
{"smiles": "CN1c2c(nc(N)[nH]c2=O)NCC1CNc1ccc(C(=O)NC(CCC(=O)O)C(=O)O)cc1", "note": "(stereo not given)", "activity change, negative = cytotoxicity": "-4.44% (inactive)"}
{"smiles": "CC1(C)C2CC[C@]3(C)[C@H](C(=O)C=C4[C@@H]5C[C@@](C)(C(=O)O)CC[C@]5(C)CC[C@]43C)[C@@]2(C)CC[C@@H]1O[C@H]1O[C@H](C(=O)O)[C@@H](O)[C@H](O)[C@H]1O[C@@H]1O[C@H](C(=O)O)[C@@H](O)[C@H](O)[C@H]1O", "note": "(stereo not given in full)", "activity change, negative = cytotoxicity": "-7.23% (inactive)"}
